These results are taken from PMC7819943, “Rice protein-binding microarrays: a tool to detect cis-acting elements near promoter regions in rice”.

In all, about 68,000 sequences were measured (“fluorescence intensity (a.u.)”: median about 9,100, highest 2% from about 16,000 on). This is one part of a sample in which the highest values are shown more often than they occur.

In the assay the target is OsWRKY34 (Oryza sativa, UniProt Q0JBA9 1-250). Kind of assay: protein-binding microarray (RPBM); PBS, 2% BSA, 51.3 ng/ul salmon testes DNA, 50 uM zinc acetate, 200 nM TF, 25 C, 1 h; high values mean tight binding. The following applies: protein: recombinant; tags: N-terminal polyhistidine and DsRed monomer fusion (pET32a); label: CyDye5-dUTP incorporated in the synthesized complementary strand; 3' TTTTT single-stranded linker to array surface; dsDNA, one strand shown. The gist of the method: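 A custom Agilent array was converted to double-stranded form by primer extension with Cy5-dUTP and blocked with 2% BSA. Protein at 200 nM in PBS with 2% BSA, salmon testes DNA and 50 µM zinc acetate was applied for 1 h at 25 °C, followed by washing. The proteins were polyhistidine–DsRed N-terminal fusions of transcription factors, expressed in E. coli BL21-CodonPlus and Ni–NTA-purified. The binding signal is per-feature fluorescence intensity (arbitrary units) from an Axon 4000B scanner.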
OsWRKY34, sequence (Q0JBA9 entry or part of it): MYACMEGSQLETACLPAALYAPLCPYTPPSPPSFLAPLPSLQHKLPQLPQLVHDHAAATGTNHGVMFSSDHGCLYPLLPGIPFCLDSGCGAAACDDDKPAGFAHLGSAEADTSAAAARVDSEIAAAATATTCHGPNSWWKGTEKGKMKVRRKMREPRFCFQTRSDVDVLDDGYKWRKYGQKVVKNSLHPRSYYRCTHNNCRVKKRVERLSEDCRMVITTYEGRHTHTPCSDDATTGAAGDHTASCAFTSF
As to “TTGTTAATGCTAATTTTATCAACATGTGCTTTTCTTTTTACGGAGTCACCTAGTGCAG”, the binding signal was 9500 fluorescence intensity (a.u.).

Take “GCCGACTCTTACTCCTCCGCCCACTCACCACGCGCGCTGCCGGAGTCACCTAGTGCAG”: the binding signal was 11000 fluorescence intensity (a.u.).

Turning to “ATTTTGTGTTTTTGTGGTGGTAATATTGTTTTTGAGTTCTCGGAGTCACCTAGTGCAG”, the binding signal is 9700 fluorescence intensity (a.u.).

Take “GCGTTTTTGTCTCTCTGCTCTCTGCTGCTGCTGCTGGGTCCGGAGTCACCTAGTGCAG”: the binding signal is 11300 fluorescence intensity (a.u.).

On to “ATGTAGGGGTTCCTGCTGCTGCTGTTCTGCCCATTCAACACGGAGTCACCTAGTGCAG”, for which the binding signal was 8880 fluorescence intensity (a.u.).

Consider “GTGTCGGCGGAGGGGCGCGCGGCGGGGTCGGCGGAGGCGCCGGAGTCACCTAGTGCAG”, for which the binding signal is 8590 fluorescence intensity (a.u.).

As to “TGGGGCTTCTGGTGTGCTCGGTGGTGTTCGCCGCGGCGGCCGGAGTCACCTAGTGCAG”, the binding signal is 14200 fluorescence intensity (a.u.).

“TCCCTAAATGTTTAACGTCGTTGACTTTTTAAAATATGTTCGGAGTCACCTAGTGCAG”: the binding signal is 21000 fluorescence intensity (a.u.).

As to “TTTGTCCTGGGCTTCTTTCGGCCCAATCTCTCTCCCGTCGCGGAGTCACCTAGTGCAG”, the binding signal was 11100 fluorescence intensity (a.u.).

Turning to “ATCCCCGTGTTCTCCCCACACAAACCTTCGCGCCGCCCATCGGAGTCACCTAGTGCAG”, the binding signal was 9540 fluorescence intensity (a.u.).

On to “CACCTCGCGCCGCGCCCCATCCTTATCGTCATGACACGCCCGGAGTCACCTAGTGCAG”, for which the binding signal is 8810 fluorescence intensity (a.u.).

With “CACATTGCGTCTTGTAGTCTGTATTGTAGCTGACTATATACGGAGTCACCTAGTGCAG”, the binding signal is 8820 fluorescence intensity (a.u.).

Turning to “TGTTTGCTGCTGCTGCTGCTCTGCTTTTCTCTTTTTTCTTCGGAGTCACCTAGTGCAG”, the binding signal is 9490 fluorescence intensity (a.u.).

Turning to “AAAAGCCGGTCTCCTTCATCTTCCCGTCCGTAAACCCTAACGGAGTCACCTAGTGCAG”, the binding signal is 10600 fluorescence intensity (a.u.).

“ACCATCACTTTTACTCTCTTTCTGCCTTAAAATCTCAATACGGAGTCACCTAGTGCAG”: the binding signal is 8590 fluorescence intensity (a.u.).

On to “AGACATTTTTCTTTCTCGTGGATATTTACGCCTTTCTTGACGGAGTCACCTAGTGCAG”, for which the binding signal is 8790 fluorescence intensity (a.u.).

As to “TGTTCTTGTTTGTGTTTTCTTCTTCGTCTCCGGCGACGGCCGGAGTCACCTAGTGCAG”, the binding signal is 10000 fluorescence intensity (a.u.).

For “ACTCTTGGTATGTTCTGCTTAGATACACTGTGTTGCTTGCCGGAGTCACCTAGTGCAG”, the binding signal is 9380 fluorescence intensity (a.u.).

Regarding “GCTCGGTGTGGCGATCTCACAGCCGCATATCGCATTTCACCGGAGTCACCTAGTGCAG”, the binding signal was 8680 fluorescence intensity (a.u.).

Take “CTCCTCATCCATCCACCACACCACTTGCCTCCAAACAAAACGGAGTCACCTAGTGCAG”: the binding signal was 9340 fluorescence intensity (a.u.).

Turning to “TTGACTTTTTCTCACATGTTTGACCATTCGTCTTATTCAACGGAGTCACCTAGTGCAG”, the binding signal was 15400 fluorescence intensity (a.u.).

In the case of “GTGCTCTCTGCTGGCTGCGACGCCATATATGCCTTTCTTCCGGAGTCACCTAGTGCAG”, the binding signal was 8720 fluorescence intensity (a.u.).

Take “CTCCCGCCGCGACTCGCCGCCGCGCGCGGCATCTCCGGCCCGGAGTCACCTAGTGCAG”: the binding signal is 8820 fluorescence intensity (a.u.).

With “CGAGGTTCTTTGCTTCATACTTTTTTTTGGTGTTCTACTTCGGAGTCACCTAGTGCAG”, the binding signal was 11200 fluorescence intensity (a.u.).

Turning to “TTGCAGTATCCCGGTTGCCCACCTTTCATGGTCCATCACCCGGAGTCACCTAGTGCAG”, the binding signal was 8490 fluorescence intensity (a.u.).

As for “TATAGGTCCCACGCTATCTCAGTCGCCACATCAGCTAAAACGGAGTCACCTAGTGCAG”, the binding signal was 8690 fluorescence intensity (a.u.).

As to “ACTTTGCTGCCTATTGTAGATTTGTTATAACGTAGTTACTCGGAGTCACCTAGTGCAG”, the binding signal was 10400 fluorescence intensity (a.u.).

Regarding “TTCGTTGACCAAGTTTAATTCAAATTCAATTCAATTTTAACGGAGTCACCTAGTGCAG”, the binding signal was 9760 fluorescence intensity (a.u.).

With “ACGACCCTCTACATGTTGCTGCTGGCAGCCGCTCCCTCTCCGGAGTCACCTAGTGCAG”, the binding signal is 8660 fluorescence intensity (a.u.).

On to “ACTGGTTTTACACATTATGTGGGCTAACTTAATACTCCTTCGGAGTCACCTAGTGCAG”, for which the binding signal is 8040 fluorescence intensity (a.u.).

With “TAATAGATGACGCCGTTGACTTTTTCTCACATGTTTGACCCGGAGTCACCTAGTGCAG”, the binding signal was 33000 fluorescence intensity (a.u.).

As for “CCGCTGTTATTCCCTTTGTTGTTTTTTCTCAAGTAAATTTCGGAGTCACCTAGTGCAG”, the binding signal is 13200 fluorescence intensity (a.u.).

Turning to “CCCTCCGTTTCAAAATGTTTGACACCGTTGACTTTTTAGCCGGAGTCACCTAGTGCAG”, the binding signal is 28700 fluorescence intensity (a.u.).

Take “CATTTTTCTAATTACAAAGTCCATTTCTTTTTATGTTTTCCGGAGTCACCTAGTGCAG”: the binding signal is 8830 fluorescence intensity (a.u.).

Consider “TTTCACCTAGTCCTAGCCTAATTCGTCTATCTTTATCAATCGGAGTCACCTAGTGCAG”, for which the binding signal was 9710 fluorescence intensity (a.u.).

As to “TCATTTTGACTTTTTTTAGTCAAACTCTTTTAATTTTAATCGGAGTCACCTAGTGCAG”, the binding signal is 19600 fluorescence intensity (a.u.).

In the case of “ATCGGTGTTGACCTCCATATGCTGATCAGGCCCCATTTCCCGGAGTCACCTAGTGCAG”, the binding signal is 8140 fluorescence intensity (a.u.).

On to “ACATGGGCTGGGCTGGGCTGGGCTCTTCTTCCTTTTTGTTCGGAGTCACCTAGTGCAG”, for which the binding signal was 21900 fluorescence intensity (a.u.).

As for “TTTTTCTCCCCAGATTGCTGTGCACGGATTTGCCGTAAGACGGAGTCACCTAGTGCAG”, the binding signal is 8360 fluorescence intensity (a.u.).

For “CTCTGTTTCTAAATATTTGACACCATTGACTTTTTAGCATCGGAGTCACCTAGTGCAG”, the binding signal was 10900 fluorescence intensity (a.u.).

In the case of “ATAGTTGTTTTGCCTACCCCACCCATGCCGAAGATGGACACGGAGTCACCTAGTGCAG”, the binding signal is 8790 fluorescence intensity (a.u.).

As to “TGTTTTTTTTCTTTCCGTATCTTTTTCTTTTTTTGGTTTTCGGAGTCACCTAGTGCAG”, the binding signal was 19700 fluorescence intensity (a.u.).

On to “GGGGAGGTGGAGATGAGATGAGGCGGCGGGGTGGCGGTGGCGGAGTCACCTAGTGCAG”, for which the binding signal is 13700 fluorescence intensity (a.u.).

For “ATACCGTGATTGGGATTACCTGTGACCTTGCCTATTTGACCGGAGTCACCTAGTGCAG”, the binding signal was 9120 fluorescence intensity (a.u.).

As to “TGTTCTTTTTTTTTACACGCGTTTTTTTTACATTGTCGTTCGGAGTCACCTAGTGCAG”, the binding signal was 18400 fluorescence intensity (a.u.).

As for “GCCTCTTTTTTGTCGCTCTCACTGTCTCACACCTACACGTCGGAGTCACCTAGTGCAG”, the binding signal is 16400 fluorescence intensity (a.u.).

Consider “AACCACCCCGCGTTTCCAGTCTCCACCACATCAACTCCCCCGGAGTCACCTAGTGCAG”, for which the binding signal was 10200 fluorescence intensity (a.u.).

As to “AGGTGGTTGGTGAGGTTTGCTTTGCACGATCGAGTGAGGACGGAGTCACCTAGTGCAG”, the binding signal is 10500 fluorescence intensity (a.u.).

Consider “ATACTCCCTCCGTTTCAAAATGTTTGACACCGTTGACTTTCGGAGTCACCTAGTGCAG”, for which the binding signal is 12500 fluorescence intensity (a.u.).

For the sequence “CGTTGACTTTTTTAAAAGTGTTTGACTGTTCGTCTTTTTTCGGAGTCACCTAGTGCAG”, the binding signal is 30500 fluorescence intensity (a.u.).

Consider “AGCTTGGTTTCTGGGTTGGGTTGGGTTTGGTTGCGTTGCGCGGAGTCACCTAGTGCAG”, for which the binding signal was 22700 fluorescence intensity (a.u.).

Consider “CTATAAATACACGACGTCTCTCCGCTGGCTTACACACAACCGGAGTCACCTAGTGCAG”, for which the binding signal is 10100 fluorescence intensity (a.u.).

In the case of “TGTCAGCCTCGTCCGGCTTCATCCCGTTGCGTCCCATTTTCGGAGTCACCTAGTGCAG”, the binding signal is 17600 fluorescence intensity (a.u.).

“TTCCTCTACATTCTACGTCCGGTTGGATTTTGCATGCGATCGGAGTCACCTAGTGCAG”: the binding signal was 8640 fluorescence intensity (a.u.).

Take “GCCTTGTCTATTGCCTCAGAAGTTGGTTACCCTGTTGTTGCGGAGTCACCTAGTGCAG”: the binding signal was 8150 fluorescence intensity (a.u.).

Take “TAGAAGAGCGCGTTGACACCGTTGACTTTGGATTTTCCGTCGGAGTCACCTAGTGCAG”: the binding signal was 18700 fluorescence intensity (a.u.).
